The full ranking holds about 33,000 sequences; the median of “E-score (-0.5 to 0.5)” is about -0.013, and the highest 2% start at about 0.3. For the sample, the highest values were picked, then their nearest neighbours and some sequences at random.
Target: T1, Msn1 (UniProt P22148)
T1 sequence: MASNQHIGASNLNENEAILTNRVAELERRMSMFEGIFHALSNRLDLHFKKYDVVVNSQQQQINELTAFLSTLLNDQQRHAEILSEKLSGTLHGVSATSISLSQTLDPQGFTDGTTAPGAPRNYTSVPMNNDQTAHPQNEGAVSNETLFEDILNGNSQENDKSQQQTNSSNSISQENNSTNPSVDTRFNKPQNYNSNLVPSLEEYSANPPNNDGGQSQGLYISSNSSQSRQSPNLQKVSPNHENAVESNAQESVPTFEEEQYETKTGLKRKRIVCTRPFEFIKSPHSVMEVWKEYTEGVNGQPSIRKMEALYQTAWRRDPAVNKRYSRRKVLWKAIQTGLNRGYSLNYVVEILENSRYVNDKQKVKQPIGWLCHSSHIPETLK
Experiment: PBM E-score (8-mer binding enrichment) (E-score (-0.5 to 0.5)); higher = stronger / more preferred TF binding
Settings: protein concentration: 200 nM; construct: GST-full length
Description: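 Universal 'all 10-mer' protein binding microarrays (Agilent AMADID 015681) probed with GST-tagged S. cerevisiae TFs (full-length or DBD) made by in vitro transcription/translation (PURExpress), about 100-200 nM. Bound TF was detected with fluorescent anti-GST. Each ungapped 8-mer (which stands for itself and its reverse complement) is scored by the PBM enrichment score (E-score), a modified Wilcoxon-Mann-Whitney statistic from -0.5 to +0.5, computed with the Universal PBM Analysis Suite. Scale: above 0.35 generally sequence-specific binding.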

Going from ATCTCCGC to CTACAATC, the “PBM E-score” value rises from -0.208 to 0.0383.

First: ACCGCGTG
Second: ATGTAAAG
The “PBM E-score” value of the first is lower: -0.118 for the first, -0.0428 for the second.

Going from CCGAACGC to CCTATCTA, the “PBM E-score” value falls from 0.158 to -0.0647.

Going from CAATGCAG to CCGACAAG, the “PBM E-score” value rises from -0.0326 to 0.13.

First: GCGACAAA
Second: TCGACAGA
The “PBM E-score” value of the first is higher: 0.355 for the first, -0.101 for the second.

First: ACGACAAA
Second: CCGACAAC
The “PBM E-score” value of the first is higher: 0.435 for the first, 0.167 for the second.

First: CCGACAAA
Second: GCGACAGA
The “PBM E-score” value of the first is higher: 0.42 for the first, 0.144 for the second.

Going from ACGACAAC to ACGACAAG, the “PBM E-score” value falls from 0.227 to 0.0652.

Going from GCGACAAC to TCGACGAA, the “PBM E-score” value falls from 0.167 to 0.118.

Compared with TCGACAAA, TACCGGGA is lower in “PBM E-score” value: 0.378 for the first, 0.148 for the second.

Compared with AGCCTGTG, AGAGATTG is higher in “PBM E-score” value: -0.221 for the first, -0.0815 for the second.

Going from GCGCAGAA to GAGACCTC, the “PBM E-score” value falls from 0.0474 to -0.0881.

First: GAGAACTC
Second: AATGGAAT
The “PBM E-score” value of the first is lower: -0.162 for the first, 0.238 for the second.

Going from CCCAGCCA to CAGGTTGG, the “PBM E-score” value rises from -0.156 to -0.102.

Compared with ACTATGGG, CAGAATGC is higher in “PBM E-score” value: -0.169 for the first, -0.094 for the second.

First: GACAAATC
Second: CACAAGTC
The “PBM E-score” value of the first is higher: 0.473 for the first, 0.0697 for the second.

First: AACAAATA
Second: TACAAGTA
The “PBM E-score” value of the first is higher: 0.211 for the first, 0.0835 for the second.

First: AACAAATC
Second: AACAAGTA
The “PBM E-score” value of the first is higher: 0.0327 for the first, -0.0396 for the second.

Compared with CACAAATC, GACAAGTC is higher in “PBM E-score” value: 0.0687 for the first, 0.419 for the second.

Compared with GACAAGTA, TACAAATA is lower in “PBM E-score” value: 0.369 for the first, 0.281 for the second.

Compared with GACAAATA, AACAAGTC is lower in “PBM E-score” value: 0.483 for the first, 0.103 for the second.

First: ATGGGATG
Second: CTGCAAGC
The “PBM E-score” value of the first is lower: -0.177 for the first, -0.17 for the second.

Going from ACACAGGT to AGAGTAAA, the “PBM E-score” value falls from 0.0743 to -0.0814.

Compared with GTCGAGTA, CACCCTAA is lower in “PBM E-score” value: -0.0563 for the first, -0.141 for the second.

Going from CCCTCTGA to GTAGGATA, the “PBM E-score” value rises from -0.174 to -0.0803.

First: CTAGGACC
Second: ATAGGACC
The “PBM E-score” value of the first is higher: -0.0875 for the first, -0.11 for the second.

Compared with CTAGGATA, GTAGGAGA is lower in “PBM E-score” value: -0.13 for the first, -0.204 for the second.

First: ATAGGACG
Second: GTAGGACA
The “PBM E-score” value of the first is lower: 0.242 for the first, 0.479 for the second.

Going from ATAGGACA to CTAGGACA, the “PBM E-score” value rises from 0.457 to 0.489.

Going from CGCTACAC to GCCACACA, the “PBM E-score” value rises from -0.231 to -0.0564.

Going from AACGTTAA to AGTAAGCG, the “PBM E-score” value falls from 0.137 to -0.082.

Going from GAGTAGGA to AGGAGACG, the “PBM E-score” value falls from -0.151 to -0.298.

Compared with ATTTATAA, ATTTATAC is lower in “PBM E-score” value: 0.322 for the first, 0.176 for the second.

First: GCTTATAA
Second: ACTTATAA
The “PBM E-score” value of the first is lower: -0.0204 for the first, 0.333 for the second.

Compared with ACTTATAC, CTTTATAA is higher in “PBM E-score” value: 0.0919 for the first, 0.177 for the second.

First: ACCATAAA
Second: ATATCTGA
The “PBM E-score” value of the first is higher: 0.173 for the first, 0.112 for the second.

Going from CACTTCCA to AAGGTCGT, the “PBM E-score” value rises from -0.0388 to -0.0332.

First: CATGTCGC
Second: CATGTCGG
The “PBM E-score” value of the first is higher: 0.237 for the first, 0.224 for the second.

First: AATGTCGG
Second: AATGTCGA
The “PBM E-score” value of the first is higher: 0.33 for the first, 0.299 for the second.

Going from AGTGTCGG to AATGTCGC, the “PBM E-score” value rises from 0.202 to 0.398.

Compared with GATGTCGC, AATGTCGT is higher in “PBM E-score” value: 0.0908 for the first, 0.442 for the second.

Compared with CTCCTTTC, GAAAGTGC is higher in “PBM E-score” value: -0.214 for the first, -0.0805 for the second.

Going from ATAGACCA to ACGATCCC, the “PBM E-score” value falls from -0.0849 to -0.232.

CGGCTCTA was tested, and the “PBM E-score” value was -0.00727.

From the supplement of paper PMC3334620
